A word on the viability: it is a read-out of living cells in per cent, often relative to untreated cells. For orientation: inhibition means the change of the read-out against control, counted positive when it falls.

Experiment [1] can be described thus: P. berghei load reduction in hepatocytes – cell-based, HepG2, luciferase luminescence, HepG2 viability, primary screen (AID 624349; in the data active = parasite load remaining mostly below about 12%, no sharp cut-off; inactive = mostly above about 10%;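 note: 100% = mean of DMSO negative control wells on the same plate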). The following applies: P. berghei liver stage in HepG2, luciferase luminescence, concentration not given here; parasite load remaining: stronger effect = lower value; viability: measured here: HepG2 viability without parasites.
The nature of experiment [2]: signal quenchers or enhancers, Cy5 substrate/SSB – biochemical, NIH Clinical Collection, E. coli SSB, artefact control for HCV NS3 helicase inhibitor project (AID 743268; call rule not given here). The following applies: Cy5-oligo bound E. coli SSB, fluorescence interference.
The test system of experiment [3] is Hepatitis C virus NS3 helicase. Description: blockers of NS3h binding to DNA – biochemical, fluorescence polarization, NIH Clinical Collection, primary screen (AID 743270; call rule not given here). To be noted: NS3 helicase binding to Cy5-dT15 DNA, stronger effect = higher value, concentration not given here.
For experiment [4], the target named is Single-stranded DNA-binding protein (Escherichia coli (strain K12)) (UniProt P0AGE0). As to the kind of experiment: SSB-ssDNA binding inhibitors – biochemical, fluorescence polarization, NIH Clinical Collection, counter-screen for HCV NS3 helicase inhibitor project (AID 743271; in the data active = inhibition above about 28%). The following applies: E. coli SSB-DNA binding, stronger effect = higher value, concentration not given here. (Fluorescence polarisation rises when a labelled molecule tumbles more slowly, as on binding a larger partner.)

Experiment [5] is described as follows: compounds distorting NS3 helicase fluorescence signal – biochemical, NIH Clinical Collection, artefact control for HCV NS3 helicase inhibitor project (AID 743272; call rule not given here;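 note: HCV NS3 helicase with a Cy5 labelled single stranded DNA probe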). The following applies: fluorescence interference counterscreen, HCV NS3 helicase assay; stronger effect = lower value. (In general: The purpose of a counterscreen is to sort out artefacts and off-target activity.)

The nature of experiment [6]: modulation of C. elegans fzo-1 (AID 1259413; call rule not given here;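 note: fzo-1 mutant C. elegans worms in liquid wells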). The following applies: C. elegans fzo-1 modulator screen, mean read-out; stronger effect = higher value.
Experiment [7] in a line: MELAS cybrid and Rieske KO viability enhancers – cell-based, MELAS cybrids, Rieske KO mouse fibroblasts, CellTiter-Glo, primary screen (AID 1508586;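 active = mean z-score across replicates of 1.96 or higher in either the MELAS or the Rieske mutant cell line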;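 note: z relative to plate mean and SD of compound and empty wells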). The following applies: low glucose.
The test system of another experiment is F380Y. Description: BK channel mutant inhibitors and activators – cell-based, U2OS BacMam, thallium flux, beta subunits, selectivity assay, profiling panel (AID 1259406).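 Note: initial slope of Thallos dye fluorescence rise after thallium is added; log ratio against the mean of 0.3% DMSO vehicle wells on the same plate.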 To be noted: U2OS BacMam BK variants, at 30 µM.
A further experiment relates to F380Y/beta1. The description is as above. To be noted: U2OS BacMam BK variants, at 30 µM.
A further experiment concerns F380Y/beta2Delta. Described as above. The following applies: U2OS BacMam BK variants, at 30 µM.
For a further experiment, the system named is F380Y/beta4. Described as above. The following applies: U2OS BacMam BK variants, at 30 µM.
Experiment [8] addresses Calcium-activated potassium channel subunit alpha-1 (Homo sapiens) + Leucine-rich repeat-containing protein 26 (Homo sapiens) (UniProt Q12791+Q2I0M4). Described as above. To be noted: U2OS BacMam BK variants, F380Y/Slo1WT/gamma1, at 30 µM.
The next experiment concerns R275C. Described as above. The following applies: U2OS BacMam BK variants, at 30 µM.
A further experiment deals with R275C/beta1. Described as above. To be noted: U2OS BacMam BK variants, at 30 µM.
A further experiment deals with R275C/beta2Delta. Described as above. The following applies: U2OS BacMam BK variants, at 30 µM.
For the next experiment, the system named is R275C/beta4. Described as above. To be noted: U2OS BacMam BK variants, at 30 µM.
The next experiment concerns R275C/Slo1WT/beta2. Described as above. The following applies: U2OS BacMam BK variants, at 30 µM.
The nature of experiment [9]: EMT-state selective cytotoxicity in co-culture – imaging, PC-3E GFP, TEM4-18 mCherry, primary screen (AID 1345086;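 active = compounds killing one labelled cell type while sparing the other, by normalised counts and ratio limits, not self-fluorescent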;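 note: cells exposed to compound for 72 h before imaging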;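 for red/green cell ratio (normalised): normalised mesenchymal count divided by normalised epithelial count so high means epithelial killing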). The following applies: PC-3E GFP / TEM4-18 mCherry co-culture, imaging cell counts, at 1 µM.
The nature of experiment [10]: viability loss with induced miR-34 in A549 – imaging, A549 dox-inducible miR-34, nuclei and caspase counts, primary screen (AID 1347080;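 active = compounds whose cell count with miR-34 switched on is under 0.7 times the count with it off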). To be noted: A549 miR-34 inducible, Hoechst nuclei count, 48 h.
The mark [11] stands for this setting: stronger effect = lower value, cell number ratio, induced over uninduced.
Where [12] appears, read: measured here: relative caspase fold change +Dox/-Dox.
Setting [13] is: measured here: total cells with miR-34 induction, stronger effect = lower value.
Where [14] appears, read: measured here: total cells without miR-34 induction.

“And” between values parts separate entries of the source, which are not always exact repeats. Identical values can stand only once. The source made the active and inactive calls.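 Rule for the calls, unless noted: active = thallium flux through the channel raised or lowered by more than 3 SD from vehicle-only wells, actives on both sides; inactive = the rest.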

Sequence of Calcium-activated potassium channel subunit alpha-1 (Homo sapiens) + Leucine-rich repeat-containing protein 26 (Homo sapiens) (Q2I0M4 whole entry, looked up, one chain of several): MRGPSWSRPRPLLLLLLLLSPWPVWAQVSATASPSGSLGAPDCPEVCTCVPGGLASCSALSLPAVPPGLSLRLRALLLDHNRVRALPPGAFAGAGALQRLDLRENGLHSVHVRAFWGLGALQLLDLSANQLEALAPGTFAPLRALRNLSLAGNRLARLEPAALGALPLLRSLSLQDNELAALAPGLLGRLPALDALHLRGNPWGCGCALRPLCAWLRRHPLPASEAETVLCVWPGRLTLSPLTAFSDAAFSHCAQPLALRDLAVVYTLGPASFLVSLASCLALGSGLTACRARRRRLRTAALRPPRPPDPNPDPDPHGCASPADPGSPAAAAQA

On to `CC(C)C[C@H](NC(=O)[C@@H](O)[C@H](N)Cc1ccccc1)C(=O)O`, for which the parasite load remaining in experiment [1] is 23.8% (inactive). Moreover, in [1], the viability was 136%. Moreover, the fluorescence ratio in [2] is 0.92 (inactive); in experiment [5], 0.88 (inactive). The inhibition was 0.66% (inactive) in [3] and 9.06% (inactive) in experiment [4]. The mean signal in experiment [6] is 255 (inactive). Besides, the z-score is -0.957 (inactive) in [7] (MELAS cybrid survival, CellTiter-Glo 48 h, stronger effect = higher value) and 0.817 in experiment [7] (Rieske KO mouse fibroblast survival, CellTiter-Glo 72 h). Besides, the log fold change Tl+ flux was -0.0323 (inactive) with F380Y; -0.0233 (inactive) in the experiment with F380Y/beta1; 0.0093 (inactive) with F380Y/beta2Delta; -0.0304 (inactive) with F380Y/beta4; -0.0684 (inactive) in [8]; -0.0391 (inactive) with R275C. In addition, the log fold change Tl+ flux was 0.000543 (inactive) in the experiment on R275C/beta1, -0.0202 (inactive) with R275C/beta2Delta, 0.00103 (inactive) in the experiment with R275C/beta4 and -0.0673 (inactive) with R275C/Slo1WT/beta2.
Regarding `CCOC(=O)C(C#N)=CNc1ccccc1OC(F)(F)F`, the log fold change Tl+ flux in the experiment with F380Y was -0.00694 (inactive); in the experiment on F380Y/beta1 it was -0.036 (inactive); in the experiment with F380Y/beta2Delta it was 0.0178 (inactive); in the experiment with F380Y/beta4 it was 0.027 (inactive); in experiment [8], -0.0183 (inactive); in the experiment with R275C it was -0.0335 (inactive). In addition, the log fold change Tl+ flux was -0.00201 (inactive) with R275C/beta1, -0.00638 (inactive) in the experiment on R275C/beta2Delta, -0.0357 (inactive) in the experiment with R275C/beta4 and -0.0488 (inactive) in the experiment on R275C/Slo1WT/beta2.
Turning to `CN/C(=C\[N+](=O)[O-])NCCSCc1csc(CN(C)C)n1`, the parasite load remaining in experiment [1] is 44.5% (inactive) and 113% (inactive). Further, the viability in experiment [1] was 104% and 78.4%. The figures for the fluorescence ratio in experiment [2] and in [5] were 1.02 (inactive) and 0.97 (inactive), respectively. The inhibition in experiment [3] was 1.19% (inactive); in experiment [4], -0.1% (inactive). In addition, in experiment [6], the mean signal was 274 (inactive). Moreover, the red/green cell ratio (normalised) in experiment [9] (actives lie on both sides, counts scaled to control wells, 1 = unselective) is 0.9 (inactive). Moreover, the normalised cell number in experiment [9] (measured here: epithelial PC-3E GFP cell survival) is 1.14; in experiment [9] (measured here: mesenchymal TEM4-18 mCherry cell survival) it was 1.02. The fold change was 0.871 (inactive) in experiment [10] (setting [11]) and 5.48 in [10] (setting [12]). The cell count in experiment [10] (setting [13]) came to 11400; in [10] (setting [14]), 13100. For the same compound, the log fold change Tl+ flux was 0.0132 (inactive) in the experiment with F380Y; -0.0313 (inactive) in the experiment on F380Y/beta1; 0.0292 (inactive) with F380Y/beta2Delta; 0.0177 (inactive) with F380Y/beta4; -0.0126 (inactive) in experiment [8]; 0.0141 (inactive) with R275C. Besides, the log fold change Tl+ flux is -0.02 (inactive) in the experiment with R275C/beta1, -0.0114 (inactive) with R275C/beta2Delta, -0.00775 (inactive) in the experiment on R275C/beta4 and 0.0359 (inactive) with R275C/Slo1WT/beta2.
On to `COC(=O)C[C@](O)(CCCC(C)(C)O)C(=O)O[C@@H]1C(OC)=C[C@]23CCCN2CCc2cc4c(cc2[C@H]13)OCO4`, for which the fluorescence ratio in experiment [2] was 1 (inactive); in experiment [5] it was 0.99 (inactive). For the same compound, the figures for the inhibition in experiment [3] and in experiment [4] were -0.22% (inactive) and 1.18% (inactive), respectively. Moreover, in [6], the mean signal is 211 (inactive). The values for the fold change in experiment [10] (setting [11]) and in experiment [10] (setting [12]) were 1.08 (inactive) and 1.16, respectively. Further, the cell count in experiment [10] (setting [13]) worked out at 1670; in experiment [10] (setting [14]), 1550. For the same compound, the log fold change Tl+ flux with F380Y was 0.0231 (inactive); in the experiment on F380Y/beta1, -4.2e-05 (inactive); with F380Y/beta2Delta, -0.00992 (inactive); in the experiment with F380Y/beta4, 0.013 (inactive); in experiment [8], -0.0674 (inactive); in the experiment with R275C it was -0.0969 (inactive). Moreover, the log fold change Tl+ flux in the experiment on R275C/beta1 was -0.0403 (inactive); in the experiment on R275C/beta2Delta it was -0.0559 (inactive); in the experiment on R275C/beta4, -0.045 (inactive); in the experiment with R275C/Slo1WT/beta2, 0.0211 (inactive).
